# This is a sample that favours compounds with a hit; in the whole collection about 18% have one here.
# PLK1 PBD block: PLK1 (human) polo-box domain binding inhibition. hit rate 2.8% among 360,000. AID 720504. Plk1 PBD binding of FITC phosphopeptide, fluorescence polarization. Potency, µM, for inactives: max response, negative = inhibition, hits mostly inhibitors. P53350; note: series mostly up to about 57 µM; nearly all actives have a fitted effect of over 65% in size
# VDR inhibitor: blocks the human vitamin D receptor. Potency, µM, for inactives: max response, negative = inhibition, hits mostly inhibitors. hit rate 0.93% among 400,000. AID 504847. VDR-SRC2-3 peptide fluorescence polarization, 2 h. P11473
#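 After 23 nl compound addition and a short centrifugation, plates sat for 2 hours at ambient temperature; polarization of fluorescence then indicated loss of VDR binding to peptide SRC2-3.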
# TDP1 cell CPT: growth inhibition of DT40 Tdp1-/-;hTDP1 cells with camptothecin (screen for TDP1 inhibitors). hit rate 12% among 420,000. Potency, µM (highest dose often 46.2 µM), inactives show top-dose activity change, negative = growth inhibition, most hits filed as inhibitors. chicken DT40 Tdp1-/-;hTDP1 cells + 20 nM CPT, ATP luminescence, 48 h; note: nearly all actives have a fitted effect of over 55% in size
#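 Chicken DT40 Tdp1-/- cells complemented with human TDP1, 400 cells/well, exposed to compounds plus 20 nM camptothecin for at least 48 h at 37 C; viability read as ATP content by CellTiter-Glo luminescence.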
# DT40 TDP1 no CPT: qHTS for Inhibitors of human tyrosyl-DNA phosphodiesterase 1 (TDP1): qHTS in cells in absence of CPT | Potency, µM (doses to about 46.2 µM), for inactives: top-dose activity change, negative = growth inhibition, hits mostly inhibitors | DT40 Tdp1-/- hTDP1 cells, no CPT, ATP luminescence, 48 h | hit rate 15% among 420,000; note: nearly all actives have a fitted effect of over 55% in size
#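 Chicken DT40 Tdp1-/- cells stably complemented with human TDP1 were seeded at 400 cells/well with DMSO in place of 20 nM camptothecin. After compound pinning, cells grew at least 48 hr at 37 °C; viability read by CellTiter-Glo luminescence.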
# TDP1 block: blocks human tyrosyl-DNA phosphodiesterase 1; Q9NUW8; recombinant TDP1, AlphaScreen DNA substrate cleavage; Potency, µM (titrated, usually from 130 µM), for the others: top-dose activity change, negative = inhibition, hits mostly inhibitors; hit rate 0.28% among 350,000; AID 485290; note: nearly all actives have a fitted effect of over 40% in size
#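 Here, a 5' biotin and 3' phosphotyrosine-FITC DNA oligonucleotide reports Tdp1 activity: intact substrate bridges AlphaScreen beads, while cleavage leaves a 3' phosphate and drops signal. All incubations at room temperature.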
# GCN5L2 inh: GCN5L2 (KAT2A) acetyltransferase inhibition; Q92830; GCN5L2 HAT assay, ThioGlo1 CoA-SH fluorescence; Potency, µM (doses to about 58.9 µM), for the others: at the top dose activity change, negative = inhibition, actives largely listed as inhibitors; hit rate 0.21% among 390,000
# Target sequence (Q92830 whole entry, looked up): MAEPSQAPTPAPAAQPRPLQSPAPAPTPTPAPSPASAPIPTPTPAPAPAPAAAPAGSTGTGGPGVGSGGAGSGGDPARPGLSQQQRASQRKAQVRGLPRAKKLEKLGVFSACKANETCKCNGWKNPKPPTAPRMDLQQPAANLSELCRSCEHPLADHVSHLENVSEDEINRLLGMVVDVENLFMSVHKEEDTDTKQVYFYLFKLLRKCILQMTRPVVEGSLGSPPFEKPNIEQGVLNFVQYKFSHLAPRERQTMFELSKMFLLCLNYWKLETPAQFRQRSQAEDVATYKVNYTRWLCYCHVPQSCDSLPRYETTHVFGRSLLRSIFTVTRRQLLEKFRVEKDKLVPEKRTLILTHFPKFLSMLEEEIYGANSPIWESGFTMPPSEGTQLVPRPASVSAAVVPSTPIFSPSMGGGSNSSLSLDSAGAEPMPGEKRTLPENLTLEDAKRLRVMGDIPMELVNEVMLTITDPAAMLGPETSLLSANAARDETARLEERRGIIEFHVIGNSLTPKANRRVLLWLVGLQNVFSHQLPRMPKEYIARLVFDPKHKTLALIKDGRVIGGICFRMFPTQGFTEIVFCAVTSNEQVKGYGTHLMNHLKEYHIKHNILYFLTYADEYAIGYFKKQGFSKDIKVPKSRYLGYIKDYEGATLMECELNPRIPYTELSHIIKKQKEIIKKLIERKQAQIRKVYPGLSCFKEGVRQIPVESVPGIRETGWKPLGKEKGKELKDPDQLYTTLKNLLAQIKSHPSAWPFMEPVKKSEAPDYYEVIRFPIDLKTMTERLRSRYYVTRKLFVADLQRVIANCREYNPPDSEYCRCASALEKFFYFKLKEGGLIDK
#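 ThioGlo1-coupled HAT assay: 20nM GCN5L2, 70uM acetyl-CoA, 75uM H3(1-25) peptide, pH 7.5. Fluorescence read at 340/540nm at start and after 20 min at room temperature.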
# Starred values were filed as active, the others as inactive; u = inconclusive; x = no result given; [ ] = another dose, or the depositor's remark. Calls come from the whole dose curve; as a rule, active = well fitted curve in the direction sought with a large enough effect; inconclusive = small, poorly fitted or top-dose-only effect, or another doubt; inactive = no such curve, though single readings can be large; an effect the other way counts as inactive or inconclusive. % is set by controls: 0 for no effect and ±100 for the full control effect; potency is the fitted concentration of half-maximal effect.
SMILES,PLK1 PBD block,VDR inhibitor,TDP1 cell CPT,DT40 TDP1 no CPT,TDP1 block,GCN5L2 inh
COc1cc(NC(=O)c2cc3nc(-c4ccc(C)cc4)cc(C(F)(F)F)n3n2)cc(OC)c1OC,x,-18%,u,7.3µM*,0%[12.3 µM],0%
COc1ccc(OCc2ccc(-c3nc(C#N)c(N4CCC(C)CC4)o3)o2)cc1,x,14%,u,23µM*,8%,-7%
CCC1CN(C(=O)NCc2ccccc2)c2cc(C)ccc2O1 (stereo not given),3%,-14%,u,u,4%,2%
Cn1ncc(Cl)c1C(=O)NCc1cc(C(C)(C)C)n[nH]1,-10%,-16%,u,18µM*,2%,-4%
COc1ccccc1Cc1c(-c2ccc(F)cc2)nc2ccc(Br)cn12,-7%,x,u,u,x,x
Cc1ncc(CO)c(/C=N/NC(=S)Nc2cccc(Cl)c2)c1O,21µM*,79µM*,u,16µM*,3%,-3%
CCc1c(C)sc(NC(=O)Cn2nc(C(F)(F)F)c3c2CCCC3)c1C#N,21µM*,-11%,u,u,-3%,-28%
CCOc1cc(CN2CCN(S(=O)(=O)Cc3ccccc3)CC2)ccc1OC,-8%,-9%,-19%,23µM*,-4%,1%
COc1cccc(-c2cc(C(=O)NCC3CCCO3)on2)c1 (stereo not given),-7%,0%,14%,5%,0%,-2%
CCCCC12CN3CC(C)(CN(C1)C3c1ccc(OCc3ccccc3)cc1)C2=O (stereo not given),x,-5%,u,u,2%,-4%
COc1ccc(CCN2C(=O)c3[nH]nc(-c4ccccc4O)c3C2c2cccc(OC)c2)cc1 (stereo not given),x,7%,u,18µM*,10%,-6%
CCN(CC)c1ccc(NC(=O)CN2C(=O)CC(C)(C)S(=O)(=O)c3ccccc32)c(C)c1,u,5%,15µM*,16µM*,8%,-1%
COc1ccc2nc(C)cc(NCc3cccc(C(F)(F)F)c3)c2c1,-8%,-5%,15µM*,13µM*,10%,-4%
Cc1ccccc1C(=O)NC(=S)NCC1CCCO1 (stereo not given),-1%,7%,-11%,-23%,0%,2.5µM*
Cc1cc(C)c2nc(C)cc(Nc3cccc(C(=O)O)c3)c2c1,x,-2%,-10%,0%,4%[2.28 µM],-8%
COc1ccccc1N/N=C/c1c(CO)cnc(C)c1O,-1%,-10%,-3%,u,8%,-11%
O=C(O)c1ccccc1SC1CC(=O)N(c2cccc3ccccc23)C1=O (stereo not given),30µM*,-20%,1.8µM*,2.6µM*,3%,-5%
Cc1c(S(=O)(=O)Nc2ccc(Oc3ccccc3)cc2)c(=O)n(C)c(=O)n1C,-3%,-19%,-1%,-5%,3%,-17%
COc1ccc(C)cc1NC(=O)c1cc(S(=O)(=O)NCCC2=CCCCC2)ccc1F,x,15%,21µM*,u,0%,-3%
O=C(Nc1ccc(-c2nc3cc(NC(=O)c4ccc(F)cc4)ccc3o2)cc1)c1ccc(F)cc1,x,10%,23%,-2%,3%,-6%
OC[C@H]1O[C@@H](n2cnc3c(NCCc4ccccc4)ncnc32)[C@H](O)[C@H]1O,x,x,x,x,14%[56.1 µM],x
Cc1cc(C)c(-c2c(O)c3cccnc3n(C)c2=O)c(C)c1,-6%,7%,0%,-5%,x,x
COCCCn1nnnc1SCC(=O)Nc1nc2ccccc2s1,-10%,3%,-9%,-26%,x,-7%
O=C(C[n+]1ccccc1Br)c1ccc(I)cc1,x,x,-5%,u,x,x
COc1ccc(Cl)cc1S(=O)(=O)Nc1ccc2[nH]c(=O)[nH]c2c1,x,-10%,21µM*,16µM*,0%,-1%
SMILES,PLK1 PBD block,VDR inhibitor,TDP1 cell CPT,DT40 TDP1 no CPT,TDP1 block,GCN5L2 inh
Cc1ccc(NC(=O)C2CCN(S(=O)(=O)c3cccs3)CC2)cc1C,-11%,8%,-20%,u,4%,-5%
CC(C)CNC(=S)N1CCC(c2nc(-c3ccc(F)cc3)no2)CC1,-3%,-9%,21µM*,21µM*,5%,-4%
COc1ccc(-c2cn3c(n2)sc2cc(C(=O)NCCCN4CCCCCC4)ccc23)cc1,x,2%,2.9µM*,3.3µM*,3%,-7%
Cc1ccc2nc(-c3ccc(NC(=S)NC4CC(C)(C)NC(C)(C)C4)cc3)sc2c1,-8%,5%,3.7µM*,6.5µM*,0%,-2%
CCC/C=C(\CCC)C(NC(=O)c1ccco1)c1ccc(C(=O)OC)cc1 (stereo not given),x,x,x,x,6%,x
COc1ccc(CN2C(=O)CN(S(C)(=O)=O)CC2(C)C(=O)NCc2ccccc2)cc1OC (stereo not given),-2%,x,27%,19%,x,x
Cc1cccc(N2CCN(C(=O)C3CCC(CNS(=O)(=O)c4cccs4)CC3)CC2)c1C (stereo not given),-1%,-4%,u,13µM*,5%,-11%
Cc1ccc(C)c2c1CCCC2=O,-7%,x,7%,-18%,x,x
CCCn1c(N)c(N(CCOC)C(=O)c2ccc(S(=O)(=O)N3CCOCC3)cc2)c(=O)[nH]c1=O,1%,-13%,-1%,14%,x,x
CC(Oc1ccccc1)C(=O)NC1CCCCCCC1 (stereo not given),5%,7%,-23%,-10%,0%,u
CCOC(=O)O[C@@H](C)OC(=O)[C@@H]1N2C(=O)[C@@H](NC(=O)[C@@H](N)c3ccccc3)[C@H]2SC1(C)C,x,-1%,x,x,6%[56.1 µM],4%[21.4 µM]
NC(=O)C1CCCN(C(=O)c2cccc(S(=O)(=O)N3CCCCCC3)c2)C1 (stereo not given),-4%,-5%,5%,8%,0%,-1%
Cc1ccc(S(=O)(=O)NC(CC(C)C)C(=O)N2CCN(C/C=C/c3ccccc3)CC2)cc1 (stereo not given),4%,15%,16µM*,16µM*,1%,-12%
O=C(Nc1nc2ccccc2s1)c1cc(-c2ccco2)nc2ccccc12,-22%,u,18µM*,18µM*,3%,-25%
CCN(CC)S(=O)(=O)c1cccc(NC(=O)C2SC(=Nc3ccc(C)cc3C)C(C(=O)NCC3CCCO3)=C2N)c1 (stereo not given),-6%,5%,u,23µM*,5%,2%
O=C(CN1C(=O)/C(=C/c2ccccc2)SC1=S)NNC(=O)c1ccccc1O,-5%,66%,6%,1%,-4%,-16%
Cc1sc2ncnc(SCC(=O)NC(=O)c3cccn3C)c2c1C,17µM*,-12%,1%,u,0%,-4%

# Bioassay records deposited in PubChem BioAssay by National Center for Advancing Translational Sciences (NCATS).
